According to PubChem BioAssay (NCATS):
Results filed as inconclusive are left out. Active and inactive are the calls of the source. Calls come from the whole dose curve; as a rule, active = well fitted inhibition curve with a large enough effect; inconclusive = small, poorly fitted or top-dose-only effect; inactive = flat fitted curve, though single readings scatter. *1 amine or outer side, *2 acyl side, *3 side chain or, on linkers, in order; H or OH if unused. Where a SMILES comes first, the peptide text is derived from it. [ ]: non-standard residue; d: D form. The star is where a group is joined. X13 = O=C(C(CC(O)CO)O[*:1])[*:2]; NMeV = CN[CH](C(=O)O)C(C)C; Cbz = O=C(OCc1ccccc1)*; NMeA = CN[CH](C)C(=O)O; βAla = NCCC(=O)O; CH2F = FC*

Columns and labels:
Assay in all cases: Cytotoxic Profiling of Annotated Libraries Using Quantitative High-Throughput Screening (AID 1296008); note: nearly all actives have a fitted effect of over 60% in size
Conditions in all cases: Five cell lines viability, CellTiter-Glo ATP luminescence, 48-72 h; max response: hits give low values
CRL-7250 = normal cell line; tested on: CRL-7250
Procedure, shortened: (§1)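 Cells exposed to compounds for 48 or 72 hr at 37 degrees Celsius. Viability read as ATP-coupled luminescence with CellTiter-Glo after 10 min at room temperature.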

HEK293 = tested on: HEK293
Procedure, shortened: as §1

HaCat = tested on: HaCat
Procedure, shortened: as §1

KB-3-1 = tested on: KB-3-1
Procedure, shortened: as §1

NIH3T3 = tested on: NIH3T3
Procedure, shortened: as §1

Measured: max response
% is set by controls: 0 for no effect and ±100 for the full control effect.

C=C1CCC[C@]2(C)CC[C@@](O)(C(=C)C(=O)O)C[C@@H]12
inactive: CRL-7250 -0.228% | HEK293 -21.6% | HaCat | KB-3-1 -4.38% | NIH3T3 -3.81%

C=C1CCC2(C(=O)OC3OC(CO)C(O)C(O)C3O)CCC3(C)C(=CCC4C5(C)CCC(OC6OC(CO)C(OC7OC(C)C(O)C(O)C7O)C(OC7OCC(O)C(O)C7O)C6O)C(C)(C)C5CCC43C)C2C1 (stereo not given)
inactive: CRL-7250 4.25% | HEK293 -4.7% | HaCat | KB-3-1 3.47% | NIH3T3 -2.38%

CC(C)=CCC[C@](C)(O[C@@H]1O[C@H](CO[C@@H]2O[C@@H](CO)[C@H](O)[C@H]2O[C@@H]2OC[C@@H](O)[C@H](O)[C@H]2O)[C@@H](O)[C@H](O)[C@H]1O)[C@H]1CC[C@]2(C)[C@@H]1[C@H](O)CC1[C@@]3(C)CC[C@H](O[C@@H]4O[C@H](CO)[C@@H](O)[C@H](O)[C@H]4O[C@@H]4O[C@H](CO)[C@@H](O)[C@H](O)[C@H]4O)C(C)(C)C3CC[C@]12C (stereo not given in full)
inactive: CRL-7250 4.19% | HEK293 -1.64% | HaCat | KB-3-1 8.39% | NIH3T3 4.58%

O=C(O)c1ccnc(-c2cc(C(=O)NCCc3ccccc3)ccn2)c1
inactive: CRL-7250 0.77% | HEK293 -13.9% | HaCat | KB-3-1 6.53% | NIH3T3 -2.98%

CC1CC(=O)[C@]2(O)C(C(=O)OCCc3ccc(O)c(O)c3)=CO[C@@H](O[C@@H]3O[C@H](CO)[C@@H](O)[C@H](O)[C@H]3O)[C@H]12 (stereo not given in full)
inactive: CRL-7250 4.18% | HEK293 -8.88% | HaCat | KB-3-1 8.6% | NIH3T3 0.72%

O=C(O)Cc1cn([C@@H]2OC[C@@H](O[C@@H]3O[C@H](CO)[C@@H](O)[C@H](O)[C@H]3O)[C@H](O)[C@H]2O[C@@H]2O[C@H](CO)[C@@H](O)[C@H](O)[C@H]2O)c2ccccc12
inactive: CRL-7250 -0.703% | HEK293 2.5% | HaCat | KB-3-1 5.94% | NIH3T3

CC(C)[C@@H](C(=O)O)N1Cc2c(cc(O)c3c2O[C@]2(C3)[C@H](C)CCC3C(C)(C)[C@H](O)[C@H](O)C[C@@]32C)C1=O (stereo not given in full)
inactive: CRL-7250 2.63% | HEK293 -15% | HaCat 2.56% | KB-3-1 3.13% | NIH3T3

C[C@@H]1O[C@@H](O[C@H]2[C@@H]3C=CO[C@@H](O[C@@H]4O[C@H](CO)[C@@H](O)[C@H](O)[C@H]4O)[C@@H]3[C@@]3(CO)O[C@@H]23)[C@H](O)[C@H](OC(=O)/C=C/c2ccc(O)c(O)c2)[C@H]1O
inactive: CRL-7250 2.8% | HEK293 1.13% | HaCat | KB-3-1 -0.915% | NIH3T3

COc1cc2c(c(O)c1OC/C=C(\C)CC/C=C(/C)CCC=C(C)C)CN(C(CCC(=O)O)C(=O)O)C2=O (stereo not given)
inactive: CRL-7250 | HEK293 2.31% | HaCat | KB-3-1 3.38% | NIH3T3 -3.47%

CCC(C)C1NC(=O)C2CCCN2C(=O)C(CC(O)CO)OC(=O)CCNC(=O)C(C)N(C)C(=O)C(C(C)C)N(C)C1=O (stereo not given) (cyclo([X13]PI[NMeV][NMeA][βAla]); configuration not given here)
inactive: CRL-7250 -8.24% | HEK293 2.6% | HaCat | KB-3-1 9.21% | NIH3T3

COC(=O)C1(O)C(OC(C)=O)CCC2C3(CC(c4ccoc4)OC3=O)C(C)=CCC21C(=O)OC (stereo not given)
inactive: CRL-7250 -2.77% | HEK293 4.98% | HaCat | KB-3-1 9.04% | NIH3T3

COc1cc(Nc2ccc([N+](=O)[O-])cc2C(=O)O)cc2ccccc12
inactive: CRL-7250 -0.179% | HEK293 1.77% | HaCat | KB-3-1 -5.92% | NIH3T3 -2.53%

CC1(C)CC[C@]2(C(=O)O[C@@H]3O[C@H](CO[C@@H]4O[C@H](CO)[C@@H](O)[C@H](O)[C@H]4O)[C@@H](O)[C@H](O[C@@H]4O[C@H](CO)[C@@H](O)[C@H](O)[C@H]4O)[C@H]3O)CC[C@]3(C)C(=CCC4[C@@]5(C)CC[C@H](O[C@@H]6OC[C@@H](O)[C@H](O)[C@H]6O)[C@@](C)(C(=O)O)C5CC[C@]43C)[C@@H]2C1 (stereo not given in full)
inactive: CRL-7250 | HEK293 -19.5% | HaCat -27.8% | KB-3-1 | NIH3T3

CC1=CC(=O)CC(C)(C)[C@@]1(O)/C=C/C(C)O[C@@H]1O[C@H](CO)[C@@H](O)[C@H](O)[C@H]1O (stereo not given in full)
inactive: CRL-7250 -4.8% | HEK293 -13.1% | HaCat | KB-3-1 | NIH3T3

C[C@@H]1O[C@@H](O[C@H]2[C@H](O[C@H]3[C@H](O[C@H]4CC[C@@]5(C)C(CC[C@]6(C)C5CC=C5[C@@H]7CC(C)(C)C[C@@H](O)[C@]7(C)CC[C@]56C)C4(C)C)O[C@H](C(=O)O)[C@@H](O)[C@@H]3O)O[C@H](C(=O)O)[C@H](O)[C@@H]2O)[C@H](O)[C@H](O)[C@H]1O (stereo not given in full)
inactive: CRL-7250 -7.66% | HEK293 -8.11% | HaCat | KB-3-1 | NIH3T3 0.708%

CC(=O)NC1CC(=O)C23C(=O)NC(Cc4c[nH]c5ccccc45)C2C(C)=C(C)C(O)C3/C=C/CC(C)/C=C(/C)C(O)C1O (stereo not given)
inactive: CRL-7250 -0.702% | HEK293 4.13% | HaCat | KB-3-1 0.623% | NIH3T3

C[C@@H]1CC2OC(=O)C3=C2C(CCC3O)[C@@]12C[C@@H](c1ccoc1)OC2=O (stereo not given in full)
inactive: CRL-7250 -0.741% | HEK293 2.79% | HaCat | KB-3-1 | NIH3T3

CC1(C)C=Cc2c(ccc3c2N=C2C(C)(C)[C@@H]4C[C@]56CCCN5C(=O)[C@@]4(C[C@]23O)NC6=O)O1
inactive: CRL-7250 3.82% | HEK293 | HaCat 3.57% | KB-3-1 | NIH3T3 -4.67%

Cc1cn(-c2cc(NC(=O)c3ccc(C)c(Nc4nccc(-c5cnccn5)n4)c3)cc(C(F)(F)F)c2)cn1
inactive: CRL-7250 -3.34% | HEK293 -20.5% | HaCat | KB-3-1 -2.9% | NIH3T3

Cc1occc(=O)c1O[C@@H]1O[C@H](CO[C@@H]2OC[C@](O)(CO)[C@H]2O)[C@@H](O)[C@H](O)[C@H]1O
inactive: CRL-7250 | HEK293 0.165% | HaCat | KB-3-1 | NIH3T3 1.4%

COc1cc(O)cc(C)c1C(=O)OC1C(CO)OC(n2ccc(=O)[nH]c2=O)C1OC(C)=O (stereo not given)
inactive: CRL-7250 | HEK293 2.97% | HaCat | KB-3-1 8.59% | NIH3T3 -1.67%

COc1cc2c(cc1O)C(c1ccc(O)cc1)C(C)C(C)C2 (stereo not given)
inactive: CRL-7250 -22.8% | HEK293 -21.2% | HaCat | KB-3-1 -7.89% | NIH3T3 -6.55%

C[C@@H]1CC[C@]2(C(=O)O[C@@H]3O[C@H](CO[C@@H]4O[C@H](CO)[C@@H](O)[C@H](O)[C@H]4O)[C@@H](O)[C@H](O)[C@H]3O)CC[C@]3(C)C(=CCC4[C@@]5(C)CC[C@H](O)[C@](C)(C(=O)O)C5CC[C@]43C)[C@@H]2[C@]1(C)O (stereo not given in full)
inactive: CRL-7250 | HEK293 3.94% | HaCat | KB-3-1 2.71% | NIH3T3 -11.7%

CCC(C)C(C(=O)O)N1Cc2c(OCC=C(C)C)c(C)c(OC)c(C(=O)O)c2C1=O (stereo not given)
inactive: CRL-7250 0.564% | HEK293 -3.21% | HaCat | KB-3-1 | NIH3T3 -10.1%

COc1ccc(-n2c(SCC#N)nc3sc4c(c3c2=O)CCCC4)cc1
inactive: CRL-7250 1.37% | HEK293 3.85% | HaCat | KB-3-1 9.32% | NIH3T3 4.07%

CC1(C(=O)O)CCCC2(C)C3CCC4CC3(CCC12)CC4(O)CO (stereo not given)
inactive: CRL-7250 1.56% | HEK293 -16.5% | HaCat | KB-3-1 5.7% | NIH3T3 0.753%

CC1=C(C)C(=O)OC(C(C)C2C(O)CC3C4C5OC5C5(O)CC(OC6OC(CO)C(OC7OC(C)C(O)C(O)C7O)C(O)C6O)CC(O)C5(C)C4CCC32C)C1 (stereo not given)
inactive: CRL-7250 -10% | HEK293 -3.17% | HaCat | KB-3-1 2.34% | NIH3T3 0.724%

CC1=C2CC(C)(C)CC2C(O)C2=C(C1)C(=O)OC2O (stereo not given)
inactive: CRL-7250 | HEK293 4.01% | HaCat | KB-3-1 | NIH3T3 -6.57%

CC(=O)OC1CCC2(C)C(CCC3(C)C2CC=C2C4CC(C)(C)CCC4(C)CCC23C)C1(C)C(=O)O (stereo not given)
inactive: CRL-7250 -8.32% | HEK293 | HaCat -5.03% | KB-3-1 3% | NIH3T3 3.68%

C[C@@H]1O[C@@H](O[C@H]2[C@H](O[C@H]3[C@H](O[C@H]4CC[C@@]5(C)C(CC[C@]6(C)C5CC=C5[C@@H]7CC(C)(C)CC(=O)[C@]7(C)CC[C@]56C)[C@@]4(C)CO)O[C@H](C(=O)O)[C@@H](O)[C@@H]3O)O[C@H](CO)[C@H](O)[C@@H]2O)[C@H](O)[C@H](O)[C@H]1O (stereo not given in full)
inactive: CRL-7250 -2.01% | HEK293 -1.03% | HaCat | KB-3-1 | NIH3T3 0.221%

C/C(=C\CCC(C)CCO)C(=O)OC[C@H]1O[C@@H](O[C@@H]2OC=C(C(=O)O)[C@H]3CC[C@](C)(O)[C@@H]23)C(O)[C@@H](O)C1O (stereo not given in full)
inactive: CRL-7250 3.02% | HEK293 4.12% | HaCat | KB-3-1 | NIH3T3

COC(=O)CC[C@H](NC(=O)[C@H](CC(C)C)NC(=O)OCc1ccccc1)C(=O)N[C@@H](Cc1cnc[nH]1)C(=O)N[C@@H](CC(=O)OC)C(=O)CF (Cbz-LE(OMe)HD(OMe)-CH2F)
inactive: CRL-7250 | HEK293 2.63% | HaCat | KB-3-1 | NIH3T3

Nc1ncnc2c1ncn2[C@H]1O[C@@H](C(=O)N2CCN(CC(=O)Nc3cccc4c3CNC4=O)CC2)[C@H](O)[C@@H]1O
inactive: CRL-7250 | HEK293 1.78% | HaCat | KB-3-1 | NIH3T3
